Measured values reported in PMC7826789 (International Journal of Molecular Sciences, 2021).

Experiments:
Conditions in all cases: Compound Concentration (nM):1000
BRSK2 = system: BRSK2
BTK = system: BTK
BUB1 = system: BUB1
CAMK1B = system: T1, CAMK1B
T1 construct: gene PNCK

CAMK1D = system: CAMK1D
CAMK1G = system: CAMK1G
CAMK1 = system: CAMK1
CAMK2A = system: CAMK2A
CAMK2B = system: CAMK2B
CAMK2D = system: CAMK2D
CAMK2G = system: CAMK2G
CAMK4 = system: CAMK4
CAMKK1 = system: CAMKK1
CAMKK2 = system: CAMKK2
CASK = system: CASK
CDC2L1 = system: T2, CDC2L1
T2 construct: gene CDK11B

CDC2L2 = system: CDC2L2
CDC2L5 = system: T3, CDC2L5
T3 construct: gene CDK13

CDK11 = system: T4, CDK11
T4 construct: gene CDK19

CDK2 = system: CDK2
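Also: KINOMEscan scanMAX binding as percent activity remaining versus control; lower means stronger binding.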

SMILES	Percent Control (BRSK2)	Percent Control (BTK)	Percent Control (BUB1)	Percent Control (CAMK1B)	Percent Control (CAMK1D)	Percent Control (CAMK1G)	Percent Control (CAMK1)	Percent Control (CAMK2A)	Percent Control (CAMK2B)	Percent Control (CAMK2D)	Percent Control (CAMK2G)	Percent Control (CAMK4)	Percent Control (CAMKK1)	Percent Control (CAMKK2)	Percent Control (CASK)	Percent Control (CDC2L1)	Percent Control (CDC2L2)	Percent Control (CDC2L5)	Percent Control (CDK11)	Percent Control (CDK2)
NS(=O)(=O)c1ccc(N/N=C2\C(=O)Nc3ccc(-c4cnco4)cc32)cc1 [GW276655]	66%	50%	74%	76%	71%	85%	74%	56%	78%	72%	91%	100%	63%	83%	84%	100%	100%	56%	100%	32%
COc1cccc(-n2ncc3c(N/N=C/c4ccncc4)ncnc32)c1 [GW784752X]	61%	100%	77%	99%	100%	100%	99%	89%	82%	100%	100%	100%	100%	100%	68%	100%	97%	83%	100%	72%
CN(C)c1cc2c(Nc3ccc4c(cnn4Cc4ccccc4)c3)ncnc2cn1 [GW282974X]	88%	64%	63%	98%	96%	91%	95%	74%	62%	72%	82%	100%	77%	73%	100%	100%	100%	67%	99%	79%
C[C@@H](Oc1cc(-n2cnc3ccc(OC4CCN(C)CC4)cc32)sc1C(N)=O)c1ccccc1Cl [GSK579289A]	56%	92%	88%	100%	61%	81%	55%	74%	80%	52%	69%	100%	85%	67%	11%	97%	94%	79%	100%	74%
COc1ccc2[nH]c3c4[nH]c5ccc(OC)cc5c4c4c(c3c2c1)C(=O)NC4=O [GW296115X]	6.2%	74%	29%	78%	64%	76%	80%	70%	100%	64%	80%	98%	78%	74%	100%	90%	91%	100%	100%	93%
COc1cc(/C=N/Nc2ncnc3[nH]ncc23)ccc1O [GW578748X]	61%	44%	23%	83%	85%	100%	100%	80%	100%	96%	100%	100%	96%	88%	63%	100%	100%	100%	100%	100%
CN1CCN(C(=O)c2ccc(NC(=O)Nc3ccc(N(C)c4ccnc(Nc5ccc(CS(C)(=O)=O)cc5)n4)cc3)cc2)CC1.Cl [GW830263A]	100%	50%	46%	85%	98%	88%	100%	86%	86%	69%	100%	100%	28%	100%	85%	67%	51%	13%	100%	87%
CCS(=O)(=O)c1ccc(OC)c(Nc2ncc(-c3cccc(OC)c3)o2)c1 [GW580509X]	96%	99%	95%	100%	99%	100%	87%	71%	80%	97%	93%	100%	97%	79%	95%	100%	100%	100%	100%	100%
COc1cc(N2CCN(C(C)C)CC2)ccc1Nc1nc(Nc2ccc(F)cc2C(=O)NC[C@@H](O)CO)c2cc[nH]c2n1 [GSK1392956A]	100%	100%	88%	60%	40%	75%	73%	69%	64%	87%	90%	57%	79%	45%	78%	100%	100%	64%	91%	86%
Cl.c1ccc(Cc2nc3ccc(Nc4ncnc5ccccc45)cc3[nH]2)cc1 [GR269666A]	91%	100%	100%	89%	100%	100%	90%	93%	99%	100%	100%	100%	100%	100%	100%	100%	100%	100%	100%	100%
CCn1c(-c2nonc2N)nc2c(C#CC(C)(C)O)nc(OCCNC)cc21.Cl [GSK949675]	91%	100%	71%	100%	100%	100%	100%	100%	100%	100%	100%	100%	100%	100%	100%	100%	100%	100%	100%	100%
CC1=C(C(=O)Nc2ccc3[nH]ncc3c2)C(c2ccc(Cl)c(Cl)c2)CC(=O)N1 (stereo not shown) [GSK299115A]	98%	26%	73%	81%	90%	100%	87%	80%	88%	96%	95%	100%	95%	85%	96%	100%	96%	77%	91%	100%
COc1cccc(-c2c[nH]c3c(N/N=C/c4ccncc4)ncnc23)c1 [GW814408X]	92%	77%	50%	95%	100%	97%	100%	77%	81%	84%	100%	100%	100%	95%	44%	81%	53%	87%	100%	62%
COc1ccc2cc(-c3c(-c4ccncc4)nc(-c4ccc(S(C)(=O)=O)cc4C)n3C)ccc2c1 [SB-633825]	73%	45%	33%	53%	96%	83%	93%	87%	97%	77%	76%	87%	77%	73%	84%	92%	96%	91%	100%	79%
O=C1Nc2ccc(C(=O)c3ccco3)cc2C1=Cc1cc(Cl)c(O)c(Cl)c1 [GW406108X]	100%	87%	50%	100%	81%	77%	63%	25%	44%	55%	77%	100%	43%	31%	87%	100%	98%	99%	100%	100%
COc1ccc(COc2ccc(Cc3cnc(N)nc3N)cc2OC)cc1 [GW632580X]	55%	96%	100%	100%	95%	96%	100%	90%	96%	89%	99%	100%	95%	98%	98%	97%	75%	72%	89%	100%
Cl.O=C(Nc1ccc(Oc2ccc3[nH]c(NC(=O)c4ccccc4)nc3c2)cc1)Nc1cc(C(F)(F)F)ccc1F [GW709042A]	73%	93%	92%	100%	97%	100%	95%	100%	95%	100%	100%	100%	100%	100%	93%	92%	100%	100%	23%	100%
CC1=C(C(=O)Nc2ccc3[nH]ncc3c2)C(c2ccc3ccccc3c2)CC(=O)N1 (stereo not shown) [GSK270822A]	73%	13%	60%	67%	97%	91%	83%	87%	87%	79%	79%	100%	70%	69%	86%	100%	90%	85%	90%	100%
NS(=O)(=O)c1ccc(Nc2ncc(-c3ccccc3)o2)cc1 [GW572399X]	100%	96%	80%	100%	100%	100%	78%	94%	100%	100%	100%	100%	100%	100%	94%	100%	100%	26%	100%	100%
Nc1ncnc2occ(-c3ccc(NC(=O)Nc4cc(C(F)(F)F)ccc4F)cc3)c12 [GW770249X]	88%	87%	98%	94%	93%	94%	77%	100%	100%	100%	92%	100%	97%	82%	95%	99%	68%	1.4%	0%	38%
